Measurements published in PubChem BioAssay (NCI).
This is part of a sample that, as a whole, favours compounds with a hit. Of some 83,000 tested, about 20% had one in any assay.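 48-hour exposure, single concentration, 96-well plates; percent growth endpoint where 0 means no net growth. Active: below 10.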 Activity calls are given as the source filed them.

Key:
Assay in all cases: NCI-60 one-dose screen, 48 h (100 = growth as untreated, 0 = no growth, -100 = all killed)
Details in all cases: 10 µM unless noted
NCI-H23 lung = test system: NCI-H23 lung
NCI-H226 lung = test system: NCI-H226 lung
NCI-H322M lung = test system: NCI-H322M lung
HOP-62 NSCLC = test system: HOP-62 NSCLC
NCI-H460 lung = test system: NCI-H460 lung
HOP-92 NSCLC = test system: HOP-92 NSCLC
NCI-H522 lung = test system: NCI-H522 lung
A549/ATCC NSCLC = test system: A549/ATCC NSCLC
786-0 renal = test system: 786-0 renal
COLO 205 colon = test system: COLO 205 colon

Measured: growth

C=CCOC(=O)C1=C(C)N(CC)C(=O)NC1c1c(Cl)n(C)c2ccccc12 (stereo not given)
inactive: NCI-H23 lung 96% | NCI-H226 lung 106% | NCI-H322M lung 78.8% | HOP-62 NSCLC 103% | NCI-H460 lung 99% | HOP-92 NSCLC 68.1% | NCI-H522 lung 85.3% | A549/ATCC NSCLC 87.6% | 786-0 renal 95.7% | COLO 205 colon 108%

CC(C)(C)c1cc(Cl)c(O)c(CNCCO)c1
inactive: NCI-H23 lung 112% | NCI-H226 lung 98.5% | NCI-H322M lung 118% | HOP-62 NSCLC 101% | NCI-H460 lung 101% | HOP-92 NSCLC 90.8% | NCI-H522 lung 106% | A549/ATCC NSCLC 109% | 786-0 renal 102% | COLO 205 colon 112%

COc1ccc(C(=S)N2CCN(c3ccc(Cl)cc3)CC2)cc1
inactive: NCI-H23 lung 101% | NCI-H226 lung 96% | NCI-H322M lung 89.3% | HOP-62 NSCLC 97.8% | NCI-H460 lung 105% | HOP-92 NSCLC 89.9% | NCI-H522 lung 75.6% | A549/ATCC NSCLC 84% | 786-0 renal 92.5% | COLO 205 colon 103%

C=C1C(=O)O[C@H]2[C@H]1CC/C(COC(=O)/C=C\C(=O)NCc1ccc(Cn3c(=O)sn(CCCl)c3=O)cc1)=C\CC[C@@]1(C)O[C@@H]21
inactive: NCI-H23 lung 86.9% | NCI-H226 lung 102% | NCI-H322M lung 104% | HOP-62 NSCLC 116% | NCI-H460 lung 101% | HOP-92 NSCLC 115% | A549/ATCC NSCLC 111% | 786-0 renal 83.4% | COLO 205 colon 34.8%
active: NCI-H522 lung -64.4%

COc1cc(/C=C/C(=O)/C=C(O)/C=C/c2ccc(OC(=O)C34CC5CC(CC(C5)C3)C4)c(OC)c2)ccc1OC(=O)C12CC3CC(CC(C3)C1)C2
inactive: NCI-H23 lung 103% | NCI-H226 lung 93.6% | NCI-H322M lung 102% | HOP-62 NSCLC 99.1% | NCI-H460 lung 108% | HOP-92 NSCLC 110% | NCI-H522 lung 94.8% | A549/ATCC NSCLC 103% | 786-0 renal 105% | COLO 205 colon 112%

COc1ccc(C(=O)N2c3ccccc3Sc3ccccc32)c(C(F)(F)F)c1
active: NCI-H460 lung 9.51% | NCI-H522 lung 2% | COLO 205 colon -13.9%
inactive: NCI-H23 lung 24.4% | NCI-H226 lung 13.1% | NCI-H322M lung 53.4% | HOP-62 NSCLC 42.8% | HOP-92 NSCLC 15% | A549/ATCC NSCLC 25.3% | 786-0 renal 38.8%

CN1CCN(CC(=O)Nc2ccc3ncnc(Nc4ccc(Oc5cccc(C(F)(F)F)c5)c(Cl)c4)c3c2)CC1
inactive: NCI-H23 lung 53.1% | NCI-H226 lung 81.5% | NCI-H322M lung 26.5% | HOP-62 NSCLC 54.1% | HOP-92 NSCLC 39.7% | NCI-H522 lung 18% | A549/ATCC NSCLC 10.2%
active: NCI-H460 lung -69.4% | 786-0 renal -75.8% | COLO 205 colon -39.5%

C=C(CNCCc1ccc(O)cc1)[C@@H]1CC[C@]2(CO)CC[C@]3(C)[C@H](CC[C@@H]4[C@@]5(C)CCC(=O)C(C)(C)[C@@H]5CC[C@]43C)[C@@H]12
inactive: NCI-H23 lung 65.7% | NCI-H226 lung 93.1% | NCI-H322M lung 63.2% | HOP-62 NSCLC 84.4% | HOP-92 NSCLC 35.1% | NCI-H522 lung 29.2% | A549/ATCC NSCLC 26.7% | 786-0 renal 44.7%
active: NCI-H460 lung -48.8% | COLO 205 colon -55.6%

C#CCO[C@H]1CC(CC#C)(CC#C)C(=O)[C@@H]2[C@H]1[C@H]1C[C@@H]3[C@@]4(C)CCC[C@@](C)(C(=O)OC)[C@@H]4CC[C@@]23C=C1C(C)C
inactive: NCI-H23 lung 73.2% | NCI-H226 lung 88.3% | NCI-H322M lung 104% | HOP-62 NSCLC 98.7% | NCI-H460 lung 97.8% | HOP-92 NSCLC 13.6% | A549/ATCC NSCLC 89.4% | 786-0 renal 41.4% | COLO 205 colon 86.8%
active: NCI-H522 lung -77%

CCOC(=O)C1=C(C)C(Cl)=N/C1=C\c1[nH]c(Cl)c(C)c1C(=O)OCC
inactive: NCI-H23 lung 98.2% | NCI-H226 lung 65.1% | NCI-H322M lung 100% | HOP-62 NSCLC 96.5% | NCI-H460 lung 108% | HOP-92 NSCLC 87.8% | NCI-H522 lung 77.5% | A549/ATCC NSCLC 78% | 786-0 renal 97.7% | COLO 205 colon 107%

COc1cccc(/C=N/NC(=O)c2ccccc2N2CCCC2)c1O
inactive: NCI-H23 lung 53.3% | NCI-H226 lung 71.7% | NCI-H322M lung 49.6% | HOP-62 NSCLC 46.9% | NCI-H460 lung 20.9% | HOP-92 NSCLC 47.6% | A549/ATCC NSCLC 70.5% | 786-0 renal 53.4% | COLO 205 colon 54.3%
active: NCI-H522 lung -34.1%

CS(=O)(=O)Nc1cc(-c2ccc3ncc(C#N)c(Nc4ccc(F)c(Cl)c4)c3c2)cnc1Cl
active: NCI-H23 lung -11.7% | NCI-H226 lung -0.649% | NCI-H322M lung 5.43% | HOP-62 NSCLC 1.41% | NCI-H460 lung 6.16% | HOP-92 NSCLC -1.46% | NCI-H522 lung -18.1% | A549/ATCC NSCLC 5.08% | 786-0 renal 6.73% | COLO 205 colon -53.5%

CC1=C2[C@@H](CC1)[C@]1(C)O[C@@](c3ccccc3)(C[C@H]1OC(=O)CO)[C@H]2OC(=O)/C=C/c1ccccc1
inactive: NCI-H23 lung 99.3% | NCI-H226 lung 80.8% | NCI-H322M lung 101% | HOP-62 NSCLC 100% | NCI-H460 lung 85.2% | HOP-92 NSCLC 96.2% | NCI-H522 lung 72.3% | A549/ATCC NSCLC 74.4% | 786-0 renal 68.7% | COLO 205 colon 110%

Fc1ccc2[nH]cc(-c3nc(-c4c[nH]c5ccncc45)cs3)c2c1
active: NCI-H322M lung -5.67% | HOP-62 NSCLC -73.6% | NCI-H460 lung -71.5% | NCI-H522 lung -61.1% | A549/ATCC NSCLC -41.7% | 786-0 renal -92.9% | COLO 205 colon -72.9%
inactive: NCI-H23 lung 49.3% | NCI-H226 lung 68.6% | HOP-92 NSCLC 28.6%

O=c1c2ccccc2c(=O)c2c1sc1c(=O)c3ccc(O)cc3c(=O)c12
active: NCI-H23 lung -38.8% | NCI-H226 lung -91.3% | NCI-H322M lung -95.9% | HOP-62 NSCLC -78.8% | NCI-H460 lung -73.1% | HOP-92 NSCLC -24.9% | NCI-H522 lung -64.5% | A549/ATCC NSCLC -55.1% | 786-0 renal -52.7% | COLO 205 colon -82.5%

CCN1C(=O)N(CC)C2C1NN=c1s/c(=C\c3ccc(C(F)(F)F)cc3)c(=O)n12 (stereo not given)
inactive: NCI-H23 lung 26.7% | NCI-H226 lung 60.8% | NCI-H322M lung 45.2% | HOP-62 NSCLC 39.1% | HOP-92 NSCLC 34.8% | 786-0 renal 24.9%
active: NCI-H460 lung 2.84% | NCI-H522 lung -10.5% | A549/ATCC NSCLC 5.31% | COLO 205 colon -6.59%

CS(=O)(=O)c1nnc(-c2ccccc2)s1
inactive: NCI-H23 lung 99.4% | NCI-H226 lung 113% | NCI-H322M lung 111% | HOP-62 NSCLC 85.5% | NCI-H460 lung 111% | HOP-92 NSCLC 103% | NCI-H522 lung 11.6% | A549/ATCC NSCLC 87.1% | 786-0 renal 88.7% | COLO 205 colon 77.3%

Cc1nc2sc(C(=O)Nc3cccc(Br)c3C)c(N)c2cc1C(O)c1ccccc1 (stereo not given)
inactive: NCI-H23 lung 18.5% | NCI-H226 lung 38.3% | NCI-H322M lung 42.2% | HOP-62 NSCLC 21.2% | HOP-92 NSCLC 24% | 786-0 renal 15.5%
active: NCI-H460 lung -0.559% | NCI-H522 lung 2.97% | A549/ATCC NSCLC 9.65% | COLO 205 colon -51.6%

Nc1nc(NC(=O)Nc2ccc(C(=O)O)cc2)nn1-c1ccc(S(N)(=O)=O)cc1
inactive: NCI-H23 lung 97.9% | NCI-H226 lung 92.1% | NCI-H322M lung 90.4% | HOP-62 NSCLC 93.6% | NCI-H460 lung 95.6% | HOP-92 NSCLC 78.3% | NCI-H522 lung 97.7% | A549/ATCC NSCLC 82.8% | 786-0 renal 97.8% | COLO 205 colon 111%

COc1ccc2c(c1)/C(=N/c1n[nH]c(=S)s1)C(=O)N2
inactive: NCI-H23 lung 93% | NCI-H226 lung 96.8% | NCI-H322M lung 91.8% | HOP-62 NSCLC 99.9% | NCI-H460 lung 92.9% | HOP-92 NSCLC 92.8% | NCI-H522 lung 76.3% | A549/ATCC NSCLC 83.7% | 786-0 renal 105% | COLO 205 colon 118%

Fc1cc(Nc2ccc3c(OCCCN4CCOCC4)cccc3n2)ccc1Cl
inactive: NCI-H23 lung 61.1% | NCI-H226 lung 68.8% | NCI-H322M lung 45.3% | HOP-62 NSCLC 39.2% | NCI-H460 lung 21.1% | HOP-92 NSCLC 27.3% | A549/ATCC NSCLC 25.7%
active: NCI-H522 lung -15.5% | 786-0 renal 1.04% | COLO 205 colon -50.2%

Cc1cc(Nc2ccc(C(=O)N3CCCC3)cc2)nc(NCCCNc2ccnc3cc(Cl)ccc23)n1
inactive: NCI-H23 lung 87.8% | NCI-H226 lung 105% | NCI-H322M lung 85.8% | HOP-62 NSCLC 81.2% | NCI-H460 lung 59.4% | HOP-92 NSCLC 90.5% | NCI-H522 lung 65.6% | A549/ATCC NSCLC 104% | 786-0 renal 87.9% | COLO 205 colon 76.5%

CO[C@H](C(=O)[C@@H](O)[C@@H](C)O)[C@@H]1Cc2cc3cc(O[C@H]4C[C@@H](O[C@H]5C[C@@H](O)[C@H](O)C(C)O5)[C@H](O)C(C)(O)O4)cc(O)c3c(O)c2C(=O)[C@H]1O[C@H]1C[C@@H](O[C@H]2C[C@@H](O[C@H]3C[C@@H](OC)[C@H](O)C(C)O3)[C@@H](O)C(C)O2)[C@H](O)C(C)O1 (stereo not given in full)
inactive: NCI-H23 lung 16.4% | NCI-H322M lung 21.1% | NCI-H460 lung 12.9% | HOP-92 NSCLC 25.2% | 786-0 renal 26.6%
active: NCI-H226 lung -29.7% | HOP-62 NSCLC 1.64% | NCI-H522 lung -17.6% | A549/ATCC NSCLC 6.26% | COLO 205 colon -42.4%

O=S(=O)(Nc1cc(Sc2cccc3cccnc23)c(O)c2ccccc12)c1ccccc1
active: NCI-H460 lung 3.5% | NCI-H522 lung -37.3% | COLO 205 colon -47.6%
inactive: NCI-H23 lung 28.8% | NCI-H226 lung 46.3% | NCI-H322M lung 28.3% | HOP-62 NSCLC 47.3% | HOP-92 NSCLC 33.1% | A549/ATCC NSCLC 15.7% | 786-0 renal 36.6%

C/C(=N\O)c1ccc(NC(=O)CSc2nnc(-c3cc(-c4ccc(S(N)(=O)=O)cc4)nc4ccccc34)n2-c2ccccc2)cc1
inactive: NCI-H23 lung 89.6% | NCI-H226 lung 80.4% | NCI-H322M lung 86.5% | HOP-62 NSCLC 95.5% | NCI-H460 lung 67.2% | HOP-92 NSCLC 66% | NCI-H522 lung 67.4% | A549/ATCC NSCLC 79.5% | 786-0 renal 72.6% | COLO 205 colon 78.3%
